In the supplement of paper PMC7261846:
Structures can show the parent of a compound that is named as a salt. ± gives the uncertainty stated by the source.

Tested on: Candida albicans SNY425 biofilm
Assay: biofilm OD600 with compound plus antifungal (OD600 (absorbance)); higher = more biofilm remaining
[1] = assay detail: disruption of 24-h mature biofilm (compound + antifungal for a second 24 h)
[2] = assay detail: sustained inhibition (compound + antifungal during 90-min adherence and 24-h growth)

SMILES	biofilm OD600 [1]	biofilm OD600 [2]
O=C(O)CNC(=O)C(CS)Cc1ccccc1 (racemic) [DL-Thiorphan] + OC(Cn1cncn1)(Cn1cncn1)c1ccc(F)cc1F [fluconazole] (first compound 12.5 µM)	0.262 ± 0.0084	0.107 ± 0.0069
O=C(O)CNC(=O)C(CS)Cc1ccccc1 (racemic) [DL-Thiorphan] + CC[C@H](C)C[C@H](C)CCCCCCCCC(=O)N[C@H]1C[C@@H](O)[C@@H](NCCN)NC(=O)[C@@H]2[C@@H](O)CCN2C(=O)[C@H]([C@H](O)CCN)NC(=O)[C@H]([C@H](O)[C@@H](O)c2ccc(O)cc2)NC(=O)[C@@H]2C[C@@H](O)CN2C(=O)[C@H]([C@@H](C)O)NC1=O [caspofungin] (first compound 12.5 µM)	0.262 ± 0.013	0.163 ± 0.0098
CNC(=O)[C@H](Cc1c[nH]c2ccccc12)NC(=O)[C@@H](CC(=O)NO)CC(C)C + OC(Cn1cncn1)(Cn1cncn1)c1ccc(F)cc1F [fluconazole] (first compound 12.5 µM)	0.272 ± 0.014	0.158 ± 0.0086
N=C(N)Nc1ccc(C(=O)Oc2ccc3cc(C(=N)N)ccc3c2)cc1 [Nafamostat mesylate] + C[C@@H]1[C@H](O)[C@@H](C)/C=C/C=C/C=C/C=C/C=C/C=C/C=C/[C@H](O[C@@H]2O[C@H](C)[C@@H](O)[C@H](N)[C@@H]2O)C[C@@H]2O[C@](O)(C[C@@H](O)C[C@@H](O)[C@H](O)CC[C@@H](O)C[C@@H](O)CC(=O)O[C@H]1C)C[C@H](O)[C@H]2C(=O)O [amphotericin B] (first compound 12.5 µM)	0.257 ± 0.012	0.171 ± 0.011
CCCCC[C@H](CC(=O)NO)C(=O)N[C@H](C(=O)N1CCC[C@H]1CO)C(C)C [Actinonin] + C[C@@H]1[C@H](O)[C@@H](C)/C=C/C=C/C=C/C=C/C=C/C=C/C=C/[C@H](O[C@@H]2O[C@H](C)[C@@H](O)[C@H](N)[C@@H]2O)C[C@@H]2O[C@](O)(C[C@@H](O)C[C@@H](O)[C@H](O)CC[C@@H](O)C[C@@H](O)CC(=O)O[C@H]1C)C[C@H](O)[C@H]2C(=O)O [amphotericin B] (first compound 12.5 µM)	0.255 ± 0.017	0.191 ± 0.0077
NC(N)=NCCC[C@H](NC(=O)[C@@H]1CCCN1C(=O)[C@H](N)Cc1ccccc1)C(=O)CCl + OC(Cn1cncn1)(Cn1cncn1)c1ccc(F)cc1F [fluconazole] (first compound 12.5 µM)	0.269 ± 0.0072	0.159 ± 0.011
O=c1oc(Cl)c(Cl)c2ccccc12 [3,4-Dichloroisocoumarin] + CC[C@H](C)C[C@H](C)CCCCCCCCC(=O)N[C@H]1C[C@@H](O)[C@@H](NCCN)NC(=O)[C@@H]2[C@@H](O)CCN2C(=O)[C@H]([C@H](O)CCN)NC(=O)[C@H]([C@H](O)[C@@H](O)c2ccc(O)cc2)NC(=O)[C@@H]2C[C@@H](O)CN2C(=O)[C@H]([C@@H](C)O)NC1=O [caspofungin] (first compound 12.5 µM)	0.246 ± 0.014	0.21 ± 0.014
C[C@]1(Cn2ccnn2)[C@H](C(=O)O)N2C(=O)C[C@H]2S1(=O)=O [Tazobactam] + C[C@@H]1[C@H](O)[C@@H](C)/C=C/C=C/C=C/C=C/C=C/C=C/C=C/[C@H](O[C@@H]2O[C@H](C)[C@@H](O)[C@H](N)[C@@H]2O)C[C@@H]2O[C@](O)(C[C@@H](O)C[C@@H](O)[C@H](O)CC[C@@H](O)C[C@@H](O)CC(=O)O[C@H]1C)C[C@H](O)[C@H]2C(=O)O [amphotericin B] (first compound 12.5 µM)	0.308 ± 0.008	0.193 ± 0.0071
NCCCC[C@H](N[C@@H](CCc1ccccc1)C(=O)O)C(=O)N1CCC[C@H]1C(=O)O [Lisinopril] + CC[C@H](C)C[C@H](C)CCCCCCCCC(=O)N[C@H]1C[C@@H](O)[C@@H](NCCN)NC(=O)[C@@H]2[C@@H](O)CCN2C(=O)[C@H]([C@H](O)CCN)NC(=O)[C@H]([C@H](O)[C@@H](O)c2ccc(O)cc2)NC(=O)[C@@H]2C[C@@H](O)CN2C(=O)[C@H]([C@@H](C)O)NC1=O [caspofungin] (first compound 12.5 µM)	0.258 ± 0.011	0.178 ± 0.023
CC(NC(=O)C(Cc1ccccc1)NC(=O)OCc1ccccc1)C(=O)CF (stereo not given) + C[C@@H]1[C@H](O)[C@@H](C)/C=C/C=C/C=C/C=C/C=C/C=C/C=C/[C@H](O[C@@H]2O[C@H](C)[C@@H](O)[C@H](N)[C@@H]2O)C[C@@H]2O[C@](O)(C[C@@H](O)C[C@@H](O)[C@H](O)CC[C@@H](O)C[C@@H](O)CC(=O)O[C@H]1C)C[C@H](O)[C@H]2C(=O)O [amphotericin B] (first compound 12.5 µM)	0.307 ± 0.0094	0.185 ± 0.005
